High-throughput results as filed in PubChem.
This is a sample that favours compounds with a hit; in the whole collection about 3.2% have one here.
BRCA1 expr act = increases BRCA1 expression. MCF7-BRCA1-FFLuc reporter, luminescence, 48 h; response scale: scaled: vehicle 0%, 10 µM genistein 100%. Potency, µM (titrated, usually from 46.1 µM), inactives show top-dose activation, hits mostly activators. 380,000 tested, 1.1% active; note: potency is the fitted concentration of half-maximal effect; nearly all actives have a fitted effect of over 80% in size
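Using MCF7 cells harboring a BRCA1 firefly luciferase reporter, plated 2 h before compound pinning, the screen measured luminescence after 48 h incubation. Responses were normalized to DMSO and 10 microM genistein, then fitted for concentration-effect.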
Nrf2 block = Nrf2 pathway inhibition | Potency, µM (top dose mostly 46 µM), without a hit: at the highest dose activity change, negative = inhibition, most hits filed as inhibitors | 360,000 tested, 2.1% active | A549 ARE-Fluc reporter, luciferase luminescence, 18-24 h; note: potency is the fitted concentration of half-maximal effect; % is set by controls: 0 for no effect and ±100 for the full control effect; nearly all actives have a fitted effect of over 60% in size
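Quantitative HTS in A549 cells stably bearing an antioxidant response element-firefly luciferase construct. Inhibition of Nrf2-driven transcription was scored by luminescence after 18-24 h of compound exposure at 37 °C.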
A549 viability = A549 cytotoxicity, counter-screen for Nrf2 inhibitors; Potency, µM (top dose mostly 46 µM), for the others: at the highest dose activity change, negative = cytotoxicity, usual class: inhibitors; 390,000 tested, 0.16% active; A549 ARE-Fluc cells, CellTiter-Fluor viability, 18-24 h; note: potency is the fitted concentration of half-maximal effect; % is set by controls: 0 for no effect and ±100 for the full control effect
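A549 ARE-Fluc cells in 5% FBS OPTI-MEM, 5000 cells/well, rested 2 h then exposed to compounds in concentration-response for 18-24 h at 37 °C. Viability by CellTiter-Fluor fluorescence (Ex 405/Em 525) after 30 min; luciferase luminescence (BugLite, 15 min, RT) read afterwards.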
Nrf2 ARE act = activators of Nrf2 (ARE) signaling; Potency, µM (top dose mostly 46.1 µM), without a hit: top-dose activation, hits mostly activators; AREc32 ARE-luciferase reporter (MCF7-derived line), luminescence, 24 h; 410,000 tested, 0.31% active; note: potency is the fitted concentration of half-maximal effect; % of control where 0% means no effect; nearly all actives have a fitted effect of over 65% in size
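Luminescent ARE reporter assay in AREc32_Fluc cells: overnight plating at 37 deg C, 24 hr compound incubation, Steady-Glo added, 30 min RT before reading.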
IL2 activator = activates IL-2 in a cell-based reporter assay; IL-2 activation reporter assay, cell-based qHTS; stimulated with anti-CD3/CD4/CD28 beads; in transgenic mouse T cells; activation, % (series mostly up to about 46 µM); 360,000 tested, 0.065% active; AID 652025; in the data active = activation above about 50%; inconclusive = mostly about 30% to 49%; note: 0% is about no effect
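Unstimulated transgenic mouse T cells; 60-min compound exposure; bead-based TCR/CD4/CD28 stimulation; 18 h culture, 37 degrees C; dual fluorescence (EGFP, DsRed) plate cytometry.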
p53 reactivation = mutant p53 re-activation in reporter cells. 320,000 tested, 0.063% active. AID 504706. Potency, µM (top dose mostly 92.2 µM), inactives show at the highest dose activity change, positive = activation, hits mostly activators. H1299 p53-A138V BP100-luciferase reporter, luminescence, 24 h; note: potency is the fitted concentration of half-maximal effect; % of control where 0% means no effect; nearly all actives have a fitted effect of over 45% in size
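p53-null H1299 cells stably carrying temperature-sensitive p53-A138V and a BP100-luciferase reporter were pinned with compounds (4-point, 1:5 series) and held 24 hrs at 37 deg C. Luminescence was read 10 min after detection reagent.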
Active calls of the source: *. Unless noted, calls come from the whole dose curve; as a rule, active = well fitted curve in the direction sought with a large enough effect; inconclusive = small, poorly fitted or top-dose-only effect, or another doubt; inactive = no such curve, though single readings can be large; an effect the other way counts as inactive or inconclusive.

Screening CCn1c(COc2c(C)cccc2C)nnc1SCC(=O)N1CCN(c2ccccc2)CC1 returned BRCA1 expr act -38%, Nrf2 block 18µM*, A549 viability inconclusive, Nrf2 ARE act 3%, IL2 activator 0 and p53 reactivation -30%.
For Cc1ccc(NC(=O)c2nsc(Cl)c2Cl)cc1 the results were BRCA1 expr act 7%, Nrf2 block inconclusive, A549 viability 5%, Nrf2 ARE act 5.6µM*, IL2 activator 0 and p53 reactivation 7%.
COc1ccc(Cl)cc1NC(=O)Cn1nc(Cc2ccncc2)c2ccccc2c1=O was read as Nrf2 block -28%, A549 viability -5% and Nrf2 ARE act 1%.
`Cc1ccc(C)c(N2CCN(C(=O)c3ccc(CS(=O)Cc4ccc(Cl)cc4)o3)CC2)c1` (centres undefined) gave BRCA1 expr act -28%, Nrf2 block 21µM*, A549 viability inconclusive, Nrf2 ARE act 0%, IL2 activator -1 and p53 reactivation -5%.
For Oc1ccc2ccccc2c1N=Nc1ccccc1F the results were BRCA1 expr act -46%, Nrf2 block 28%, A549 viability -7%, Nrf2 ARE act 3.5µM*, IL2 activator 0 and p53 reactivation inconclusive.
CCOC(=O)CS(=O)(=O)c1nc(-c2ccc(F)cc2)cc(C(F)(F)F)n1 was read as BRCA1 expr act -95%, Nrf2 block 16µM*, A549 viability inconclusive, Nrf2 ARE act inconclusive, IL2 activator 0 and p53 reactivation -39%.
CCn1c(C)nc2cc(C(=O)NNC(=S)Nc3ccc(Cl)cc3Cl)ccc21 was read as BRCA1 expr act 1%, Nrf2 block -9%, A549 viability 16%, Nrf2 ARE act 0%, IL2 activator 0 and p53 reactivation -4%.
Cn1c(=O)c2c(ncn2CC(=O)Nc2cc(S(=O)(=O)N3CCCCC3)ccc2Cl)n(C)c1=O was read as BRCA1 expr act -19%, Nrf2 block 21µM*, A549 viability -2%, Nrf2 ARE act 2%, IL2 activator -2 and p53 reactivation -8%.
`Cc1cc(C)c(NC(=O)c2ccc(CN3CCc4ccccc4C3)cc2)c(C)c1` gave BRCA1 expr act -47%, Nrf2 block 23µM*, A549 viability inconclusive, Nrf2 ARE act 3%, IL2 activator 0 and p53 reactivation 12%.
Screening Cc1nc2nncn2c(Nc2ccc(F)cc2)c1C returned BRCA1 expr act 0%, Nrf2 block inconclusive, A549 viability -12% and Nrf2 ARE act 1%.
COc1ccc(-c2cc3nc(-c4ccccc4)cc(N4CCC(O)CC4)n3n2)cc1 was read as BRCA1 expr act -97%, Nrf2 block inconclusive, A549 viability -21%, Nrf2 ARE act -1%, IL2 activator -4 and p53 reactivation -3%.
COc1ccc(NC(=O)[C@H](C)NC(N)=O)cc1S(=O)(=O)Nc1cc(C)ccc1Br was read as BRCA1 expr act -27%, Nrf2 block 2%, A549 viability -7%, Nrf2 ARE act 0%, IL2 activator 1 and p53 reactivation -4%.
`O=C(c1ccc(-c2cccc(C(F)(F)F)c2)o1)N1CCOCC1` gave BRCA1 expr act 11µM*, A549 viability 0%, Nrf2 ARE act 5%, IL2 activator -1 and p53 reactivation inconclusive.
For O=C(O)CCc1cc(F)c(S(=O)(=O)N2CCN(S(=O)(=O)c3ccc4c(c3)OCCO4)CC2)cc1F the results were Nrf2 block -14% and A549 viability -3%.
`O=C(Nc1ccccc1)c1csc(-c2ccccc2)n1` gave BRCA1 expr act -40%, Nrf2 block inconclusive, A549 viability -2%, Nrf2 ARE act 10%, IL2 activator -4 and p53 reactivation 28%.
Screening O=C(C1CCCN(S(=O)(=O)c2cccc3nsnc23)C1)N1CCN(c2ccccc2Cl)CC1 (centres undefined) returned BRCA1 expr act 15%, Nrf2 block inconclusive, A549 viability -2% and Nrf2 ARE act -1%.
COc1ccc2nc(C)cc(NCc3ccc(F)cc3)c2c1 was read as BRCA1 expr act -35%, Nrf2 block -1%, A549 viability 1%, Nrf2 ARE act 8%, IL2 activator 65* and p53 reactivation 0%.
For O=C(N/N=C/c1ccc2c(c1)OCO2)c1ccc2c(c1)OCO2 the results were BRCA1 expr act 8.9µM*, Nrf2 block 20%, A549 viability 2%, Nrf2 ARE act 0%, IL2 activator -1 and p53 reactivation 0%.
For O=C(NCc1ccc(Cl)cc1)N1CCN(Cc2ccccc2)CC1 the results were BRCA1 expr act -38%, Nrf2 block 23µM*, A549 viability -15%, Nrf2 ARE act 0%, IL2 activator -1 and p53 reactivation -16%.
Screening COC(=O)[C@@]12C[C@@H](CC(=O)N3CCCCC3)C(=O)N(Cc3ccco3)C1=CCC(C)(C)C2 returned IL2 activator 0.
For Cc1ccc(C(=O)NCC(=O)Nc2cc(C)ccn2)cc1 the results were BRCA1 expr act 33%, Nrf2 block inconclusive, A549 viability -2%, Nrf2 ARE act 0%, IL2 activator 0 and p53 reactivation 17%.
For O=C(NCC1CCOCC1)c1ccc2nc(Cc3cccc(Cl)c3)oc2c1 the results were BRCA1 expr act 10µM*, Nrf2 block inconclusive, A549 viability 6%, Nrf2 ARE act 3%, IL2 activator -1 and p53 reactivation 0%.
`CC(C)[C@H](NC(=O)N1CCn2c1nc1ccccc12)C(=O)NC1CCCCC1` gave BRCA1 expr act -15%, Nrf2 block 21µM*, A549 viability inconclusive, Nrf2 ARE act 0%, IL2 activator -4 and p53 reactivation 20%.
O=C(COc1ccc(Cl)cc1Cl)Nc1ccc(Cl)cn1 was read as BRCA1 expr act 11µM*, Nrf2 block inconclusive, A549 viability -6%, Nrf2 ARE act 0%, IL2 activator -1 and p53 reactivation 33%.
Screening O=C(Cn1ccn(-c2ccc(F)cc2)c(=O)c1=O)NCCc1ccccc1 returned Nrf2 block 6%, A549 viability -6% and Nrf2 ARE act -1%.
